# In PubChem BioAssay (EPA / NIEHS):
# Activity calls are given as the source filed them. How the source made its calls: active means hit-call score of the fitted dose curve at least 0.9, where 1 is the maximum; inactive means score below 0.9.
# Columns and labels:
# Conditions in all cases: mRNA level, 48 h; actives raise or lower the signal
# [1] = read-out: Interleukin 6 (IL6), IL6 (gene 3569); assay: LTEA_HepaRG_IL6: Life Technologies and Expression Analysis (LTEA) Assay for Interleukin 6 (IL6) using HepaRG (AID 2283509)
# Outline: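 Differentiated human HepaRG cells, plated 48 h then switched to serum-free induction medium, were exposed in duplicate for 48 h to eight half-log concentrations up to 100 uM in 0.5% DMSO. IL6 mRNA measured by qRT-PCR, normalized to ACTB/GAPDH/POLR2A.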
# [2] = read-out: Potassium channel subfamily K member 1 (KCNK1), KCNK1 (gene 3775); assay: LTEA_HepaRG_KCNK1: Life Technologies and Expression Analysis (LTEA) Assay for Potassium channel subfamily K member 1 (KCNK1) using HepaRG (AID 2283511)
# Outline: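 Differentiated human HepaRG cells in serum-free induction medium were exposed in duplicate for 48 h to 8 half-log concentrations up to 100 uM in 0.5% DMSO. KCNK1 mRNA was measured by TaqMan qRT-PCR, normalized to ACTB, GAPDH and POLR2A, and fitted bidirectionally versus DMSO.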
# [3] = read-out: Keratin 19 (KRT19), KRT19 (gene 3880); assay: LTEA_HepaRG_KRT19: Life Technologies and Expression Analysis (LTEA) Assay for Keratin 19 (KRT19) using HepaRG (AID 2283512)
# Outline: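 Readout is qRT-PCR of KRT19 mRNA, normalized to ACTB, GAPDH and POLR2A, from HepaRG cells treated 48 h with eight-point half-log dilutions topping at 100 uM. Activity in either direction is scored relative to 0.5% DMSO vehicle.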
# [4] = read-out: JUN Transcription Factor, JUN (gene 3725); assay: LTEA_HepaRG_JUN: Life Technologies and Expression Analysis (LTEA) Assay for JUN Transcription Factor using HepaRG (AID 2283513)
# Outline: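 Differentiated HepaRG cells were exposed to chemicals for 48 h in serum-free induction medium, 8 concentrations from 100 uM in half-log steps, 0.5% DMSO vehicle, in duplicate. JUN mRNA was quantified by TaqMan qRT-PCR, normalized to ACTB, GAPDH, POLR2A.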
# [5] = read-out: Lipase C (LIPC), LIPC (gene 3990); assay: LTEA_HepaRG_LIPC: Life Technologies and Expression Analysis (LTEA) Assay for Lipase C (LIPC) using HepaRG (AID 2283514)
# Outline: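 Differentiated human HepaRG cells in serum-free induction medium were exposed in duplicate for 48 h to eight concentrations (top 100 uM, half-log steps, 0.5% DMSO). LIPC mRNA was quantified by TaqMan qRT-PCR, normalized to ACTB, GAPDH and POLR2A, with bidirectional fitting versus DMSO.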
# [6] = read-out: Lipoprotein lipase (LPL), LPL (gene 4023); assay: LTEA_HepaRG_LPL: Life Technologies and Expression Analysis (LTEA) Assay for Lipoprotein lipase (LPL) using HepaRG (AID 2283515)
# Outline: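 Differentiated human HepaRG cells in serum-free induction medium were exposed in duplicate for 48 h to eight half-log concentrations (top 100 uM) in 0.5% DMSO. LPL mRNA was quantified by TaqMan qRT-PCR, normalized to ACTB, GAPDH and POLR2A.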
# [7] = read-out: MicroRNA 122 (MIR122), gene 406906; assay: LTEA_HepaRG_MIR122: Life Technologies and Expression Analysis (LTEA) Assay for MicroRNA 122 (MIR122) using HepaRG (AID 2283516); further: the transcript read is the microRNA miR-122
# Outline: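 Differentiated human HepaRG cells were exposed 48 h in serum-free induction medium to eight half-log concentrations (top 100 uM, 0.5% DMSO). Transcript level was measured by TaqMan qRT-PCR, normalized to ACTB, GAPDH and POLR2A, and fitted bidirectionally versus DMSO.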
# [8] = read-out: matrix metalloproteinase-10 (MMP10), MMP10 (gene 4319); assay: LTEA_HepaRG_MMP10: Life Technologies and Expression Analysis (LTEA) Assay for matrix metalloproteinase-10 (MMP10) using HepaRG (AID 2283517)
# Outline: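 HepaRG, collagen I, ~100,000 cells/well; serum-free induction medium; 48 h exposure, duplicate, 8-pt half-log to 100 uM, 0.5% DMSO. Readout: TaqMan qRT-PCR, normalized to ACTB/GAPDH/POLR2A; bidirectional fit vs DMSO.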
# [9] = read-out: MYC, MYC (gene 4609); assay: LTEA_HepaRG_MYC: Life Technologies and Expression Analysis (LTEA) Assay for MYC using HepaRG (AID 2283518)
# Outline: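 Expression changes were scored by TaqMan qRT-PCR with ACTB, GAPDH and POLR2A normalization. Cultures in serum-free induction medium received duplicate 8-point concentration series, highest 100 uM, for 48 h; DMSO (0.5%) served as baseline.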
# [10] = read-out: matrix metalloproteinase-3 (MMP3), MMP3 (gene 4314); assay: LTEA_HepaRG_MMP3: Life Technologies and Expression Analysis (LTEA) Assay for matrix metalloproteinase-3 (MMP3) using HepaRG (AID 2283519)
# Outline: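 Differentiated human HepaRG cells, plated 48 h on collagen I, were exposed in duplicate for 48 h in serum-free induction medium to eight half-log concentrations up to 100 uM in 0.5% DMSO. MMP3 mRNA was quantified by TaqMan qRT-PCR, normalised to ACTB, GAPDH and POLR2A.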
# [11] = read-out: Paternally Expressed 10 (PEG10), PEG10 (gene 23089); assay: LTEA_HepaRG_PEG10: Life Technologies and Expression Analysis (LTEA) Assay for Paternally Expressed 10 (PEG10) using HepaRG (AID 2283520)
# Outline: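 Differentiated HepaRG cells, plated 48 h then switched to serum-free induction medium, were exposed in duplicate for 48 h to eight half-log concentrations topping at 100 uM in 0.5% DMSO. PEG10 mRNA was quantified by TaqMan qRT-PCR, normalised to ACTB, GAPDH and POLR2A.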
# [12] = read-out: Nuclear factor NF-kappa-B p105 subunit (Homo sapiens) (UniProt P19838); assay: LTEA_HepaRG_NFKB1: Life Technologies and Expression Analysis (LTEA) Assay for Nuclear Factor Kappa B Subunit 1 (NFKB1) using HepaRG (AID 2283521);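 on outcome: TaqMan qRT-PCR transcript normalised to ACTB GAPDH and POLR2A housekeeping genes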
# Outline: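 Differentiated human HepaRG cells were exposed for 48 h in serum-free induction medium to eight concentrations (top 100 uM, half-log steps, 0.5% DMSO), in duplicate. NFKB1 mRNA was measured by TaqMan qRT-PCR, normalized to ACTB/GAPDH/POLR2A, and fitted bidirectionally against DMSO.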
# [13] = read-out: Protein phosphatase 2A (PPP2R4), PTPA (gene 5524); assay: LTEA_HepaRG_PPP2R4: Life Technologies and Expression Analysis (LTEA) Assay for Protein phosphatase 2A (PPP2R4) using HepaRG (AID 2283522)
# Outline: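 Differentiated HepaRG cells in serum-free induction medium were exposed in duplicate for 48 h to eight concentrations, top 100 uM with half-log dilutions, in 0.5% DMSO. PPP2R4 mRNA was quantified by TaqMan qRT-PCR, normalized to ACTB, GAPDH and POLR2A.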
# [14] = read-out: Phosphatase and tensin (PTEN), PTEN (gene 5728); assay: LTEA_HepaRG_PTEN: Life Technologies and Expression Analysis (LTEA) Assay for Phosphatase and tensin (PTEN) using HepaRG (AID 2283523)
# Outline: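 Differentiated human HepaRG cells, plated 48 h then switched to serum-free induction medium, were exposed in duplicate for 48 h to eight half-log concentrations up to 100 uM in 0.5% DMSO. PTEN mRNA measured by TaqMan qRT-PCR, normalized to ACTB/GAPDH/POLR2A, bidirectional fit versus DMSO.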
# [15] = read-out: solute carrier (SLC22A1), SLC22A1 (gene 6580); assay: LTEA_HepaRG_SLC22A1: Life Technologies and Expression Analysis (LTEA) Assay for solute carrier (SLC22A1) using HepaRG (AID 2283524)
# Outline: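 Human HepaRG cells were plated 48 h, switched to serum-free induction medium, then exposed in duplicate for 48 h to 8-point half-log series from 100 uM in 0.5% DMSO. SLC22A1 mRNA measured by qRT-PCR, normalized to ACTB/GAPDH/POLR2A, fitted bidirectionally versus DMSO.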
# [16] = read-out: Pyruvate Dehydrogenase Kinase 4 (PDK4), PDK4 (gene 5166); assay: LTEA_HepaRG_PDK4: Life Technologies and Expression Analysis (LTEA) Assay for Pyruvate Dehydrogenase Kinase 4 (PDK4) using HepaRG (AID 2283525)
# Outline: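 Differentiated human HepaRG cells, pre-cultured 48 h, were exposed in duplicate for 48 h in serum-free induction medium to eight half-log concentrations up to 100 uM in 0.5% DMSO. PDK4 mRNA was quantified by qRT-PCR, normalized to ACTB, GAPDH and POLR2A, bidirectional fitting versus DMSO.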
# [17] = read-out: NAD(P)H dehydrogenase [quinone] 1 (NQO1), NQO1 (gene 1728); assay: LTEA_HepaRG_NQO1: Life Technologies and Expression Analysis (LTEA) Assay for NAD(P)H dehydrogenase [quinone] 1 (NQO1) using HepaRG (AID 2283526)
# Outline: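 Differentiated HepaRG cells, plated 48 h and then switched to serum-free induction medium, were exposed in duplicate for 48 h to 8-point half-log concentrations up to 100 uM in 0.5% DMSO. mRNA measured by qRT-PCR, normalized to ACTB, GAPDH, POLR2A; bidirectional fit versus DMSO.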
# [18] = read-out: Nuclear factor erythroid 2-related factor 2 (Homo sapiens) (UniProt Q16236); assay: LTEA_HepaRG_NFE2L2: Life Technologies and Expression Analysis (LTEA) Assay for Nuclear factor erythroid 2-related factor 2 (NFE2L2) Transcription Factor using HepaRG (AID 2283527);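 on outcome: TaqMan qRT-PCR transcript level normalised to ACTB GAPDH and POLR2A housekeeping genes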
# Outline: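 Differentiated human HepaRG cells in serum-free induction medium were exposed for 48 h to eight concentrations (top 100 uM, half-log dilutions, 0.5% DMSO), in duplicate. NFE2L2 mRNA was quantified by TaqMan qRT-PCR, normalized to ACTB, GAPDH and POLR2A, with bidirectional fitting versus DMSO.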
# [19] = read-out: Interleukin 6 Receptor (IL6R), IL6R (gene 3570); assay: LTEA_HepaRG_IL6R: Life Technologies and Expression Analysis (LTEA) Assay for Interleukin 6 Receptor (IL6R) using HepaRG (AID 2283510)
# Outline: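 Differentiated human HepaRG cells, plated 48 h then switched to serum-free induction medium, were dosed in duplicate for 48 h at eight half-log concentrations up to 100 uM in 0.5% DMSO. IL6R mRNA quantified by qRT-PCR, normalized to ACTB/GAPDH/POLR2A; bidirectional fit versus DMSO.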
# Chain of Nuclear factor NF-kappa-B p105 subunit (Homo sapiens) (P19838 whole entry, looked up): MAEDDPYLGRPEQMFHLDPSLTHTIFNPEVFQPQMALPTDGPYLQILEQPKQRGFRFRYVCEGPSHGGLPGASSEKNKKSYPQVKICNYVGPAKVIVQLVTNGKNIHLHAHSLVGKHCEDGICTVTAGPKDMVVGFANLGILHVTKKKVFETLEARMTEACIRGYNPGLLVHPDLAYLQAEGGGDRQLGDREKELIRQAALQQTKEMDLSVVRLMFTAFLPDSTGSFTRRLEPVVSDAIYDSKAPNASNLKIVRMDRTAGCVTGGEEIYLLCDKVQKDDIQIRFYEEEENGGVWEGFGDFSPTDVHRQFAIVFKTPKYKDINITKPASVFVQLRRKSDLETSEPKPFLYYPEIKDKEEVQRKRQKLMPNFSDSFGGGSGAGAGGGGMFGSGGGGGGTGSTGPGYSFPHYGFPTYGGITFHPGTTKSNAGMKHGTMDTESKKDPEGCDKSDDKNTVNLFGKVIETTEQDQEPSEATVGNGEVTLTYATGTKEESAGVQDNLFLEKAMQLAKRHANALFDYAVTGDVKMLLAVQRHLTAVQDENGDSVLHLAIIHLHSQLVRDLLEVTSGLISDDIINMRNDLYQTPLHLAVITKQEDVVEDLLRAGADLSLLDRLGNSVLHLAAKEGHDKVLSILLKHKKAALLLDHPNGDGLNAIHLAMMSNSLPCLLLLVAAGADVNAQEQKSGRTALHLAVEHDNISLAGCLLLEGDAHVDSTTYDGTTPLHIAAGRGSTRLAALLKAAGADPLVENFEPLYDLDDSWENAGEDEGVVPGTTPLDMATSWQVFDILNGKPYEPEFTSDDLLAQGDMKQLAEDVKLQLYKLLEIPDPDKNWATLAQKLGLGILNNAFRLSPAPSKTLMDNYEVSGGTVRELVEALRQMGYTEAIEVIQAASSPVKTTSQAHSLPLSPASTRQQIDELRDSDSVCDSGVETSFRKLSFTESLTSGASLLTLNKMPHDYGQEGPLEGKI
# Chain of Nuclear factor erythroid 2-related factor 2 (Homo sapiens) (Q16236 whole entry, looked up): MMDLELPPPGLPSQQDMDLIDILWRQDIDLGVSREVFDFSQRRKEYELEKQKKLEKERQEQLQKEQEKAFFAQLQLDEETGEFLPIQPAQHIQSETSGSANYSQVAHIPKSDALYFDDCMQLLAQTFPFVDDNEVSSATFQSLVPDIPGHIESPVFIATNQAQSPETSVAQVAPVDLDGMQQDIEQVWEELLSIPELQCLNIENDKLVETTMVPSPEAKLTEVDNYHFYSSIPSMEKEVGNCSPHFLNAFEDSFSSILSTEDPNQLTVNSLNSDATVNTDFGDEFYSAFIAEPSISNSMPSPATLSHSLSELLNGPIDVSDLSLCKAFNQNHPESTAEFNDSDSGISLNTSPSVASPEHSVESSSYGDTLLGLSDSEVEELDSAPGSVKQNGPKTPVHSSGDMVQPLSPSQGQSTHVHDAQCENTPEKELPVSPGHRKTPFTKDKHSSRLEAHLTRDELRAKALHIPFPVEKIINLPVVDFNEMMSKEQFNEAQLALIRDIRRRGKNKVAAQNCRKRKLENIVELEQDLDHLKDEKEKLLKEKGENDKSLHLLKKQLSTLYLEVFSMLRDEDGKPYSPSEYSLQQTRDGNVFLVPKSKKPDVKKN
smiles,measurement,setting,value
COCCOCCOC,outcome,[1],inactive
same,outcome,[2],inactive
same,outcome,[3],inactive
same,AC50,[4],582 nM (active)
same,AC50,[5],983 nM (active)
same,AC50,[6],1210 nM (active)
same,outcome,[7],inactive
same,outcome,[8],inactive
same,AC50,[9],966 nM (active)
same,outcome,[10],inactive
same,outcome,[11],inactive
same,AC50,[12],2800 nM (active)
same,AC50,[13],9920 nM (active)
same,AC50,[14],243 nM (active)
same,outcome,[15],inactive
same,outcome,[16],inactive
same,AC50,[17],315 nM (active)
same,AC50,[18],9920 nM (active)
CCCCCCOCCO,outcome,[1],inactive
same,outcome,[19],inactive
same,outcome,[2],inactive
same,outcome,[3],inactive
same,outcome,[4],inactive
same,outcome,[5],inactive
same,outcome,[6],inactive
same,outcome,[7],inactive
same,outcome,[8],inactive
same,outcome,[9],inactive
same,outcome,[10],inactive
same,outcome,[11],inactive
same,outcome,[12],inactive
same,outcome,[13],inactive
same,outcome,[14],inactive
same,outcome,[15],inactive
same,outcome,[16],inactive
same,outcome,[17],inactive
same,outcome,[18],inactive
